Data taken from PubChem BioAssay (Tox21).
Inconclusive results are not listed. A number with no mark means an inactive call. Calls come from the whole dose curve.

Assay: qHTS assay to identify small molecule agonists of the NFkB signaling pathway - cell viability counter screen (AID 1159515); note: nearly all actives have a fitted effect of over 55% in size
Conditions: NFkB-bla ME-180 viability, CellTiter-Glo luminescence, 5 h; series mostly up to 61 µM; activity, negative = cytotoxic: at the top concentration
Source text: National Center for Advancing Translational Sciences [NCATS]
NIH Chemical Genomics Center [NCGC]
U.S. Environmental Protection Agency [EPA]
National Institutes of Environmental Health Sciences [NIEHS]
National Toxicology Program [NTP]
U.S. Food and Drug Administration [FDA]
Transcription factors and their stimulated target gene expression play pivotal roles across many cellular processes including responses to environmental stimuli. Proper regulation of associated pathways is critical to maintain cell health and function. Constitutive activation of transcription factor pathways has been implicated in tumors as it may block cellular functions such as apoptosis and lead to invasion and metastasis. One important transcription factor that stimulates gene expression in response to cytokines, UV radiation, and other stimuli is nuclear factor-kappa B (NFkB). To measure activation of the NFkB pathway, the CellSensor NFkB-bla ME-180 cell line (Life Technologies, Carlsbad, CA) that stably expresses beta-lactamase reporter gene under the regulation of a NF-kB response element was used. This assay allows measurement of the NFkB pathway activity induced by compounds in a ME-180 cell line. This system quantitates NF-kB activity using a FRET-based assay system where beta-lactamase expression disrupts FRET, allowing for fluorescent measurement of activity. This cell line has been used to screen the Tox21 10K compound library and to identify compounds that induce the NFkB pathway activity. The cytotoxicity of the Tox21 compound library against the NFkB-bla ME-180 cell line was tested in parallel by measuring cell viability using the CellTiter-Glo assay in the same wells.
Tox21 Assay Protocol Summary:
NFkB-bla ME-180 cells were dispensed at 2,000 cells/6 uL of assay medium per well into black wall/clear-bottom 1536-well plates using a Multidrop Combi (ThermoFisher Scientific, Waltham, MA) dispenser. After the assay plates were incubated at 37 C and 5% CO2 for an overnight, 23 nL of compounds dissolved in DMSO, positive controls or DMSO only was transferred to the assay plate by a Pintool station (Kalypsys, San Diego, CA). The assay plates were incubated at 37 C and 5% CO2 for 5 hr. One uL of LiveBLAzer B/G FRET substrate (Life Technologies) was added using a Flying Reagent Dispenser (Aurora Discovery, San Diego, CA) and the plates were incubated at room temperature for 1.5 hr. Fluorescence intensity (405 nm excitation, 460 nm and 530 nm emissions) was measured using an Envision plate reader (PerkinElmer, Shelton, CT). For cytotoxicity, 3 ul/well of CellTiter-Glo reagent was added into the assay plates using an FRD. After 30 min incubation at room temperature, the luminescence intensity was measured using a ViewLux plate reader (PerkinElmer).
% is set by controls: 0 for no effect and ±100 for the full control effect.

Point of comparison: Nc1ccccc1S(=O)(=O)c1ccccc1, “activity, negative = cytotoxic” value 1.15%. Against it:
- CCCCC(CC)COC(=O)CCCCCCCCC(=O)OCC(CC)CCCC (stereo not given) — higher, 4.58%
- C/C=C/C=C/CO — lower, -13.6%
- COC(=O)C1=C(C)NC(COC(N)=O)=C(C(=O)OC(C)C)C1c1cccc(Cl)c1Cl (stereo not given) — lower, -16.8%
- O=C1[C@H]2CCCC[C@H]2C(=O)N1CCCCN1CCN(c2nsc3ccccc23)CC1 — lower, -17.4%
- O=P(O)(OCc1ccccc1)OCc1ccccc1 — lower, -4.96%
- C=CCOc1ccccc1OCC(O)CNC(C)C (stereo not given) — higher, 6.53%
- C=CCOC(=O)CCC1CCCCC1 — lower, -3.07%
- C#Cc1cccc(Nc2ncnc3cc(OCCOC)c(OCCOC)cc23)c1 — lower, -12.4%
- O=C(O)C1(C(=O)O)CCC1.[NH2-].[NH2-].[Pt+2] — higher, 6.49%
- CCO[Si](CCCCl)(OCC)OCC — lower, 0.203%
- O=C(Nc1ccccc1)c1ccccc1O — higher, 13%
- CNC(=O)CN(CCN(CCN(CC(=O)[O-])CC(=O)NC)CC(=O)[O-])CC(=O)[O-].O.[Gd+3] — higher, 9.98%
- Nc1cc(C(=O)O)c(O)c(S(=O)(=O)O)c1 — lower, -4.81%
- CCOC(=O)C(=O)CCc1ccccc1 — higher, 3.24%
- CC[N+]1(CC)CCC(=C(c2ccccc2)c2ccccc2)C1C (stereo not given) — higher, 3.96%
- CCCCCCCCCOS(=O)(=O)O — higher, 3.36%
- COc1cc(C(=O)OCCCN2CCCN(CCCOC(=O)c3cc(OC)c(OC)c(OC)c3)CC2)cc(OC)c1OC — lower, -11.9%
- CCCC(=O)Nc1ccc(O)c(C(C)=O)c1 — higher, 6.22%
- CN(C)c1ccc(C(c2ccccc2)c2ccc(N(C)C)cc2)cc1 — higher, 7.24%
- Cc1nn(C)c(Oc2ccccc2)c1/C=N/OCc1ccc(C(=O)OC(C)(C)C)cc1 — lower, -10.6%
- CC(C)=CCC/C(C)=C/CC/C(C)=C/CO — lower, -16.3%
- O=C(Nc1ccc(S(=O)(=O)N2CCOCC2)cc1)c1cc(Cl)ccc1NS(=O)(=O)c1ccc(Cl)s1 — higher, 12.7%
- COc1ccc(S(=O)(=O)N2C(=O)[C@@](c3ccccc3OC)(N3C[C@H](O)C[C@H]3C(=O)N(C)C)c3cc(Cl)ccc32)c(OC)c1 — lower, -3.29%
- OC[C@H]1O[C@@H](OCCc2ccc(O)cc2)[C@H](O)[C@@H](O)[C@@H]1O — lower, -2.16%
- CCCOC(C(=O)OC1CCN(C)CC1)(c1ccccc1)c1ccccc1 — lower, -2.64%
- CCNc1cc(O)ccc1C — lower, -6.14%
- Nc1ccc([N+](=O)[O-])c(C(F)(F)F)c1 — higher, 2.46%
- COc1ccc(C(=O)Nc2nc3ccccc3c(NCc3ccccc3)c2C#N)cc1 — lower, -9.83%
- COc1cc(Cl)c(OC)cc1N — higher, 7.24%
- C=CC1CC2C=CC1C2 (stereo not given) — lower, -7.13%
- C[C@H]1C[C@H]2[C@@H]3CCC4=CC(=O)C=C[C@]4(C)[C@@]3(Cl)[C@@H](O)C[C@]2(C)[C@@]1(O)C(=O)CO — lower, -14.7%
- OC(CN1CCC(Cc2ccc(F)cc2)CC1)c1ccc(Cl)cc1 (stereo not given) — lower, -3.98%

Point of comparison: C=CC(=O)OCCOCCOC(=O)C=C, “activity, negative = cytotoxic” value -3.72% [at 78.8 µM]. Against it:
- CCCCC(CC)COC(=O)COc1ccc(Cl)cc1Cl (stereo not given) — higher, -1.69% [at 78.8 µM]
- O=C(O)c1ccc(S(=O)(=O)O)cc1C(=O)O — lower, -4.66% [at 78.8 µM]
- CCC(C)O (stereo not given) — higher, -1.46% [at 78.8 µM]
- CC(C)(C)OCC1CO1 (stereo not given) — higher, 14.2% [at 78.8 µM]
- O=C1CCC(=O)O1 — higher, 19.6% [at 78.8 µM]

For Cc1[nH]c(C)c(Cl)c(=O)c1Cl, the “activity, negative = cytotoxic” value was 6.86% [at 28.5 µM].
